HT1080NT lethal: kills 2HG-producing HT-1080-NT fibrosarcoma cells; HT-1080-NT fibrosarcoma viability, CellTiter-Glo ATP luminescence, 48 h; Potency, µM (titrated, usually from 46.1 µM), without a hit: top-dose activity, negative = less viability, actives largely listed as cytotoxic; 1.6% of 360,000 active; AID 686970;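 also: NT is the 2HG producing partner of a matched IDH1 knockdown line; potency is read from the fitted curve at half-maximal effect; 0% = DMSO-treated cells and -100% = media-only wells without cells; nearly all actives have a fitted effect of over 55% in size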
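A 48-hour cytotoxicity screen used HT-1080-NT cells plated 2 hours before compound delivery. ATP-based CellTiter-Glo luminescence measured viability, normalized to DMSO and no-cell controls.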
DT40 TDP1 CPT: growth inhibition of DT40 Tdp1-/-;hTDP1 cells with camptothecin (screen for TDP1 inhibitors); chicken DT40 Tdp1-/-;hTDP1 cells + 20 nM CPT, ATP luminescence, 48 h; Potency, µM (titrated, usually from 46.2 µM), inactives show at the top dose activity change, negative = growth inhibition, hits mostly inhibitors; 12% of 420,000 active; AID 686979; also: potency is read from the fitted curve at half-maximal effect; nearly all actives have a fitted effect of over 55% in size
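Cell growth measured by CellTiter-Glo luminescence after a minimum 48 h, 37 C compound exposure with 20 nM CPT in Tdp1-knockout DT40 cells stably expressing hTDP1, seeded 400/well; qHTS titration format.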
HT1080 IDH1KD tx: kills HT-1080 cells with IDH1 knockdown; Potency, µM (top dose mostly 46.1 µM), inactives show top-dose activity, negative = toxicity, hits mostly cytotoxic; AID 686971; HT-1080 IDH1 knockdown viability, ATP luminescence, 48 h; 2% of 360,000 active;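 also: potency is read from the fitted curve at half-maximal effect; 0% = DMSO wells and -100% = cell-free medium wells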
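IDH1KD HT-1080 cells, 750/well, RPMI + 5% FBS; compound pinned after 2 h settling; 48 h, 37 °C; CellTiter-Glo luminescence; % activity normalised to DMSO and no-cell wells; curves fitted, classed by r2 and efficacy.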
IL-1B inflam inh: inflammasome signaling inhibition, IL-1 beta readout | THP-1 LPS/ATP IL-1B secretion, AlphaLISA, 16 h; stronger effect = lower value | activity change, % at 57.5 µM | 4.7% of 360,000 active; in the data active = activity change below about -50%; inconclusive = mostly about -30% to -49%
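THP-1 cells pretreated 1 hr with compounds (up to 57.5 uM final), then stimulated with LPS (250 ng/mL final) plus ATP (1.25 mM final); secreted IL-1B measured by AlphaLISA after 16 hr, decreased signal indicating inhibition.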
TDP1 cell noCPT: qHTS for Inhibitors of human tyrosyl-DNA phosphodiesterase 1 (TDP1): qHTS in cells in absence of CPT | DT40 Tdp1-/- hTDP1 cells, no CPT, ATP luminescence, 48 h | Potency, µM (titrated, usually from 46.2 µM), for inactives: at the top dose activity change, negative = growth inhibition, hits mostly inhibitors | AID 686978, 2013 | 15% of 420,000 active; also: potency is read from the fitted curve at half-maximal effect; nearly all actives have a fitted effect of over 55% in size
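Seeded 400 DT40-hTDP1 cells/well (vehicle DMSO, no 20 nM CPT); pinned compounds; ≥48 hr at 37 °C; CellTiter-Glo luminescence as viability measure.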
The depositor's hits bear a star; [ ] = another dose, or the depositor's remark. Rows were chosen to be rich in hits. Some 19% of all compounds tested hit in one or more screens of this group. Unless noted, calls follow the shape of the dose curve; as a rule, active = well fitted curve in the direction sought with a large enough effect; inconclusive = small, poorly fitted or top-dose-only effect, or another doubt; inactive = no such curve, though single readings can be large; an effect the other way counts as inactive or inconclusive. Unless noted, % is scaled to controls: 0 for no effect and ±100 for the full control effect.

Cc1ccn2c(Nc3ccc4c(c3)OCO4)c(-c3ccco3)nc2c1 was read as DT40 TDP1 CPT 23µM* and TDP1 cell noCPT inconclusive.
CCn1cc(C(=O)NCCCN2CCCC2)c(=O)c2cc(S(=O)(=O)N3CCc4ccccc4C3)ccc21 was read as HT1080NT lethal -10%, DT40 TDP1 CPT inconclusive, HT1080 IDH1KD tx 1%, IL-1B inflam inh -29 and TDP1 cell noCPT inconclusive.
`O=C(NCCc1ccc(Cl)cc1)C1CCN(S(=O)(=O)N2CCC3(CC2)OCCO3)CC1` gave HT1080NT lethal -2%, DT40 TDP1 CPT -11%, HT1080 IDH1KD tx 16%, IL-1B inflam inh 26 and TDP1 cell noCPT -17%.
For O=C(CCN1C(=O)/C(=C/c2ccccc2F)SC1=S)NCCCN1CCOCC1 the results were HT1080NT lethal 2%, DT40 TDP1 CPT inconclusive, HT1080 IDH1KD tx -1%, IL-1B inflam inh -97* and TDP1 cell noCPT inconclusive.
`COCCn1c(C(=O)N(C)C)cc2c1C[C@H]1CN(C(=O)c3ccccc3)[C@@](Cc3ccc(F)cc3)(C(=O)OC)[C@@H]21` gave HT1080NT lethal -4%, DT40 TDP1 CPT inconclusive, HT1080 IDH1KD tx 8%, IL-1B inflam inh 10 and TDP1 cell noCPT inconclusive.
`Clc1cccc(Nc2nc(-c3ccncc3)cs2)c1` gave HT1080NT lethal -5%, DT40 TDP1 CPT inconclusive, HT1080 IDH1KD tx inconclusive, IL-1B inflam inh -61* and TDP1 cell noCPT inconclusive.
`CCCCCOc1ccc(NC(=O)Cn2c(-c3nonc3N)nc3ccccc32)cc1` gave DT40 TDP1 CPT inconclusive and TDP1 cell noCPT -19%.
For COc1ccc(Cl)cc1NC(=O)CSc1cn(CC(=O)N2CCCCCC2)c2ccccc12 the results were DT40 TDP1 CPT 13µM* and TDP1 cell noCPT 12µM*.
For CC(C)Oc1ccc(C(=O)/C(=C\c2cccs2)c2nc3ccccc3o2)cc1 the results were HT1080NT lethal -5%, DT40 TDP1 CPT inconclusive, HT1080 IDH1KD tx -16%, IL-1B inflam inh -67* and TDP1 cell noCPT inconclusive.
`c1ccc(Cn2nnc3c(N4CCN(Cc5ccc6c(c5)OCO6)CC4)ncnc32)cc1` gave HT1080NT lethal 9%[9.24 µM], DT40 TDP1 CPT inconclusive, HT1080 IDH1KD tx -15%, IL-1B inflam inh -16 and TDP1 cell noCPT inconclusive.
COc1cc(NC(=O)C(C)C)ccc1NC(=O)c1ccco1 was read as HT1080NT lethal 7%, DT40 TDP1 CPT 6%, HT1080 IDH1KD tx 12%, IL-1B inflam inh -19 and TDP1 cell noCPT 0%.
For CC(=O)N1CCN(S(=O)(=O)c2cccc(C(=O)OCc3ccc(F)cc3)c2)CC1 the results were HT1080NT lethal -13%, DT40 TDP1 CPT inconclusive, HT1080 IDH1KD tx -11%, IL-1B inflam inh 7 and TDP1 cell noCPT 18µM*.
`C[C@H](CO)N1C[C@H](C)[C@@H](CN(C)S(=O)(=O)c2ccc(F)cc2)Oc2ccc(NC(=O)C3CC3)cc2C1=O` gave HT1080NT lethal 7%, DT40 TDP1 CPT -24%, HT1080 IDH1KD tx 11%, IL-1B inflam inh -3 and TDP1 cell noCPT -26%.
For COc1ccccc1NC(=O)CSc1nc2ccccc2nc1N1CC(C)OC(C)C1 (stereo unspecified) the results were HT1080NT lethal -25%, DT40 TDP1 CPT 21µM*, HT1080 IDH1KD tx -4%, IL-1B inflam inh 25 and TDP1 cell noCPT inconclusive.
For COC(=O)c1ccc(COc2ccccc2/C=N/NS(=O)(=O)c2ccc(C)cc2)cc1 the results were HT1080NT lethal -30%, DT40 TDP1 CPT 18µM*, HT1080 IDH1KD tx inconclusive, IL-1B inflam inh 57 and TDP1 cell noCPT inconclusive.
Screening NC[C@H]1O[C@@H](n2ccc(N)nc2=O)[C@H](O)[C@@H]1O returned HT1080NT lethal 1%, DT40 TDP1 CPT inconclusive, HT1080 IDH1KD tx -15%, IL-1B inflam inh 21 and TDP1 cell noCPT inconclusive.
Screening O=C1c2ccccc2C(=O)N1CCCCN(C(=O)c1cc([N+](=O)[O-])cc([N+](=O)[O-])c1)c1ccc(Cl)cc1 returned HT1080NT lethal 14%, DT40 TDP1 CPT -26%, HT1080 IDH1KD tx 11%, IL-1B inflam inh -8 and TDP1 cell noCPT inconclusive.
Screening COc1ccccc1CN1CC[C@@]2(CCCN(C(=O)c3cccc(F)c3)C2)C1 returned DT40 TDP1 CPT 7% and TDP1 cell noCPT -23%.
CCOC(=O)c1c(C)[nH]c(C(=O)CN2C(=O)NC(C)(C)C2=O)c1C was read as HT1080NT lethal 3%, DT40 TDP1 CPT 4%, HT1080 IDH1KD tx 10%, IL-1B inflam inh -9 and TDP1 cell noCPT -2%.
For CCn1c(=NC(=O)c2cccc(N3C(=O)CCC3=O)c2)sc2c(C)ccc(OC)c21 the results were HT1080NT lethal -23%, DT40 TDP1 CPT 18µM*, HT1080 IDH1KD tx -10%, IL-1B inflam inh -27 and TDP1 cell noCPT -76%.
`CCOc1ccc2nc(NC(=O)c3ccc(C)o3)sc2c1` gave HT1080NT lethal -9%, DT40 TDP1 CPT inconclusive, HT1080 IDH1KD tx inconclusive, IL-1B inflam inh -30 and TDP1 cell noCPT 18µM*.
Screening CCCCn1c(N)c(N(CCOC)C(=O)c2cc(CC)c(C)s2)c(=O)[nH]c1=O returned HT1080NT lethal -1%, DT40 TDP1 CPT 1%, HT1080 IDH1KD tx 7%, IL-1B inflam inh 2 and TDP1 cell noCPT -2%.
For COc1ccc(N2CC(NC(=O)COc3ccccc3)CC2=O)cc1OC (stereo unspecified) the results were DT40 TDP1 CPT -1% and TDP1 cell noCPT 7%.
Screening O=c1c2cnn(-c3ccccc3)c2nc(-c2cccs2)n1-c1ccc(Cl)cc1 returned HT1080NT lethal 2%, DT40 TDP1 CPT 0.46µM*, HT1080 IDH1KD tx 4%, IL-1B inflam inh 26 and TDP1 cell noCPT 0.58µM*.
For COc1cc(CN2CCNC(=O)C2CC(=O)N(C)Cc2ncc[nH]2)cc(OC)c1 (stereo unspecified) the results were HT1080NT lethal -9%, DT40 TDP1 CPT 19%, HT1080 IDH1KD tx 6%, IL-1B inflam inh 5 and TDP1 cell noCPT -4%.
For Cc1sc2ncn(CC(=O)N3CCN(c4cccc(Cl)c4)CC3)c(=O)c2c1S(=O)(=O)N1CCN(c2ncccn2)CC1 the results were DT40 TDP1 CPT -19% and TDP1 cell noCPT -26%.
Screening Cc1cccc(-n2cc(CNCCN3CCOC3=O)c(-c3cccc(F)c3)n2)c1 returned HT1080NT lethal -19%, DT40 TDP1 CPT inconclusive, HT1080 IDH1KD tx inconclusive, IL-1B inflam inh -57* and TDP1 cell noCPT 21µM*.
Screening CCOC(=O)CNC(=S)N(Cc1ccccc1)Cc1ccccc1F returned HT1080NT lethal -2%, DT40 TDP1 CPT 3%, HT1080 IDH1KD tx -4%, IL-1B inflam inh -56* and TDP1 cell noCPT inconclusive.

Assay outcomes (PubChem)
